HPGD block = blocks human HPGD enzyme activity. P15428. purified HPGD, NADH fluorescence kinetic, PGE2 substrate. Potency, µM, for the others: top-dose activity change, negative = inhibition, usual class: inhibitors. hit rate 4.3% among 150,000; also: potency is read from the fitted curve at half-maximal effect
Target sequence (P15428 whole entry, looked up): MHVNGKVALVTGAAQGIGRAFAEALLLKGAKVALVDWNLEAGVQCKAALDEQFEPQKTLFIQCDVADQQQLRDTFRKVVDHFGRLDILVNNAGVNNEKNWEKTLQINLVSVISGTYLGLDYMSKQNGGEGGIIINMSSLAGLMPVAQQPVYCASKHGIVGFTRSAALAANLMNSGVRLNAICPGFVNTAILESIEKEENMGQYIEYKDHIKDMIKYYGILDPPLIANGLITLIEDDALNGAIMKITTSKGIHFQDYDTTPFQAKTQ
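20 nM HPGD preincubated 15 min at room temperature with compound in 50 mM Tris-HCl pH 8, 0.01% Tween 20. Started with 1 mM NAD+ and 30 uM prostaglandin E2; NADH fluorescence (360/450 nm) read 5 times over 30-s intervals, last minus first.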
ALDH1A1 block = inhibitors of human aldehyde dehydrogenase 1A1 | hit rate 7.3% among 220,000 | Purified ALDH1A1, NADH fluorescence, propionaldehyde substrate | Potency, µM (top dose mostly 75.3 µM), inactives show at the top dose activity, negative = inhibition, most hits filed as inhibitors | AID 1030;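 also: potency is read from the fitted curve at half-maximal effect; plate controls were no enzyme wells and a reference inhibitor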
IMPase inh = cell-permeable inhibitors of inositol monophosphatase (IMPase); P97697; CHO-M1 cells, IP1 accumulation, HTRF TR-FRET ratio; inhibition (IP1 accumulation), % at 46.1 µM; 120,000 tested, under 10 active; active = well fitted curve in the direction sought with a large enough effect in the signal ratio, not every such curve was filed as active; inconclusive = small, poorly fitted or top-dose-only effect, or a change in a side signal; inactive = no such curve, though single readings can be large or run the other way; the % refers to the signal ratio;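 also: cells stimulated with carbachol in lithium chloride buffer; plate controls were DMSO basal wells for no effect and reference inhibitor wells for full effect; higher means more IMPase inhibition seen as more IP1 and lower FRET ratio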
Target sequence (P97697 whole entry, looked up): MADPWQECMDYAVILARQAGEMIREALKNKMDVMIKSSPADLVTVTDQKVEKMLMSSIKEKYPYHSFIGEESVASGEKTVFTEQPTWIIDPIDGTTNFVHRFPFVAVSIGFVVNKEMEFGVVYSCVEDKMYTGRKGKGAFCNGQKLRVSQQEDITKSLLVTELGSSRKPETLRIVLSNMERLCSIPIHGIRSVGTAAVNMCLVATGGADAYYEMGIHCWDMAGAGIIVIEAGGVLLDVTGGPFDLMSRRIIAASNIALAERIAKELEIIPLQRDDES
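Elevated IP1 in lysates lowers TR-FRET signal (665/620 ratio and 620 channel reported). Cells were CHO-M1, given carbachol (50 uM as added) plus 50mM LiCl, pH 7.4, 30 min, 37C; compounds titrated up to 46 uM; AC50 by Hill equation.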
The depositor's hits bear a star; ! = not active in a repeat; [ ] = dose if it differs, or a comment. A selection: hits, their analogues and other compounds. The true share with any hit is near 9%. Unless noted, calls follow the shape of the dose curve; as a rule, active = well fitted inhibition curve with a large enough effect (not every such curve was filed as active); inconclusive = small, poorly fitted or top-dose-only effect, or another doubt; inactive = no such curve, though single readings can be large or run the other way. Unless noted, % is scaled to controls: 0 for no effect and ±100 for the full control effect.

`O=C(CCNC(=O)c1ccccc1)Nc1cccnc1` gave ALDH1A1 block 8%.
`COc1ccc(Cc2nnc(N/N=C/c3ccc(O)cc3O)[nH]c2=O)cc1OC` gave HPGD block 32µM* and ALDH1A1 block -7%.
COCC(=O)N1CCC2(CCCN(c3cccc(-c4ccccc4)c3)C2)CC1 was read as HPGD block -23% and ALDH1A1 block inconclusive.
For CCOc1ccc(-n2cc(C(=O)N3CCCCCC3)c3cc(OC)c(OC)cc3c2=O)cc1 the results were HPGD block -5%, ALDH1A1 block 6% and IMPase inh 3.
`O=C1C=C(c2ccccc2)C[C@H](c2cccs2)[C@H]1n1nnc([N+](=O)[O-])n1` gave HPGD block -20%, ALDH1A1 block 10µM* and IMPase inh 5.
Screening CC(=O)NNC(=O)c1sc(=S)n2c1[nH]c(=O)c1sccc12 returned ALDH1A1 block 3.5µM*.
For Cc1nc2ccccc2n1CC(=O)N1CC(=O)Nc2ccccc21 the results were HPGD block -3%, ALDH1A1 block inconclusive and IMPase inh 4.
O=C(c1ccc2c(c1)OCCO2)N1CCN(c2ccc([N+](=O)[O-])cc2)CC1 was read as ALDH1A1 block 14µM*.
For O=C(O)CCc1ccc(-c2ccccc2)o1 the results were HPGD block -25%, ALDH1A1 block 3.5µM* and IMPase inh -3.
Screening CC1(C)CC(=O)C(Sc2ccccc2C(=O)O)=C(O)C1 returned HPGD block -5% and ALDH1A1 block 3%.
`C/C(Cl)=C/Cn1c(SCC(C)C)nc2c1c(=O)[nH]c(=O)n2C` gave HPGD block -17%, ALDH1A1 block inconclusive and IMPase inh inconclusive.
O=C(OCC(=O)N1CCc2ccccc21)c1c2c(nc3ccccc13)CCCCC2 was read as HPGD block -10% and ALDH1A1 block -7%.
For COc1ccc(C(=O)NCC2CCCO2)cc1 (centres undefined) the results were HPGD block 13µM* and ALDH1A1 block 6%.
For CN(C)S(=O)(=O)c1cc(NC(=O)COC(=O)CCSc2ccc(Cl)cc2)ccc1Cl the results were HPGD block -13% and ALDH1A1 block inconclusive.
`Fc1ccc(-c2cn3cc(Cc4ccc(Cl)cc4)sc3n2)cc1` gave IMPase inh 3.
For COc1ccc(C2CC(=O)c3c(O)cc(O[C@H]4OC(COC5OC(C)C(O)C(O)[C@@H]5O)C(O)C(O)C4O)cc3O2)cc1O (some centres undefined) the results were HPGD block -11% and ALDH1A1 block 9%.
For Cc1ccc(NC(=S)NCc2ccc3c(c2)OCO3)cc1C the results were HPGD block -16% and ALDH1A1 block inconclusive.
`Cc1ccc(OCCOC(=O)c2sc(=S)n(C)c2C)cc1` gave ALDH1A1 block -3%.
`CCN(CC)S(=O)(=O)c1ccc(NC2c3ccccc3C(=O)N2c2ccc(C)cn2)cc1` (centres undefined) gave HPGD block -12%, ALDH1A1 block 18µM* and IMPase inh 4.
Fc1ccc(NC(=S)NCc2ccc3c(c2)OCO3)cc1 was read as ALDH1A1 block 2%.
`Cc1sc(NC(=O)CCl)c(C(=O)c2ccccc2)c1C` gave HPGD block 28µM*, ALDH1A1 block 0.71µM* and IMPase inh -10[1.84 µM].
For Cc1ccc2[nH]c(=O)c(CNC(C)(C)C)cc2c1 the results were HPGD block inconclusive, ALDH1A1 block inconclusive and IMPase inh -2.
`CC(C)c1ccc(NC(=S)N2CCCC(c3ccc(F)cc3)=N2)cc1` gave ALDH1A1 block -3%.
For COc1ccc(C(=O)N2CCC[C@@]3(CCN(C(=O)Nc4cccc(F)c4)C3)C2)cc1 the results were HPGD block -7% and ALDH1A1 block 0%.
Screening Cc1cc(C)n(-c2ccc(Cl)c(C(=O)Nc3cc(C(F)(F)F)ccc3Cl)n2)n1 returned HPGD block -18% and ALDH1A1 block 8%.
`Cc1ccccc1OCC(=O)Nc1ccccc1-c1ccccc1` gave HPGD block -15%, ALDH1A1 block 8.9µM* and IMPase inh 2.
`CN(C)CCN(C)C(=O)c1ccc(-n2c(=O)c(=O)[nH]c3ccccc32)cc1` gave HPGD block -8% and ALDH1A1 block -5%.
Screening Cc1ccc(-n2c(SCC(=O)NCc3ccco3)nnc2-c2cccnc2)cc1 returned HPGD block -17%, ALDH1A1 block inconclusive and IMPase inh 4.
O=C(NC(=S)NNC(=O)c1ccccc1[N+](=O)[O-])c1ccccc1 was read as HPGD block 32µM*, ALDH1A1 block 10µM* and IMPase inh -13.
For CSc1nnc(NC(=O)C2CCCCC2)s1 the results were HPGD block -4%, ALDH1A1 block 3% and IMPase inh 8.
For Cc1cc(C)c(C(=O)CSc2n[nH]c(-c3ccncc3)n2)c(C)c1 the results were ALDH1A1 block 11%.
For COc1ccc(OC)c(S(=O)(=O)Nc2ccc3c(c2)n(C)c(=O)n3C)c1 the results were IMPase inh 8.
Screening CC12C=C(/C=C/c3ccccc3)C(C)(C1)C(c1ccccc1)CC2=O (centres undefined) returned ALDH1A1 block -8%[13.5 µM].
O=C(O)c1ccc(-n2c(-c3ccc(Br)cc3)n[nH]c2=S)cc1 was read as HPGD block inconclusive, ALDH1A1 block 28µM* and IMPase inh 3.
Screening O=C(Nc1ccccc1)Nc1cc(S(=O)(=O)N2CCOCC2)ccc1N1CCCC1 returned HPGD block 14µM* and ALDH1A1 block inconclusive.
For Cc1ccc(NC(=O)C2CC2C)c(Cl)c1 (centres undefined) the results were ALDH1A1 block 6%.
`COc1ccc(CCN(CC(=O)NC2CCCC2)C(=O)Cn2nnc(-c3ccc(C)o3)n2)cc1OC` gave ALDH1A1 block 2%.
For O=C1/C(=C/c2cccnc2)Oc2cc(OS(=O)(=O)c3ccc(Cl)cc3)ccc21 the results were HPGD block -23%, ALDH1A1 block 1.6µM* and IMPase inh -6.
Screening O=C1[C@H]2CCn3c(=O)n(-c4ccccc4)c(=O)n3[C@H]2[C@H](O)[C@H]2O[C@@H]12 returned ALDH1A1 block 16%[13.5 µM].
For Cc1ccc(Cl)cc1N1CCN(CC(=O)Nc2ccc3[nH]c(=O)[nH]c3c2)CC1 the results were HPGD block -7%, ALDH1A1 block 22µM* and IMPase inh 6.
Screening c1ccc(-c2cccc(N3CC[C@@]4(CCCNC4)C3)c2)cc1 returned HPGD block -14% and ALDH1A1 block inconclusive.
For CCOc1cccc(CNc2ccc(O)cc2)c1OCc1ccc(Cl)cc1 the results were HPGD block -19%, ALDH1A1 block 2.2µM* and IMPase inh 18.
For COc1ccc(C2N(c3ccccn3)C(=O)C3CCCN32)c(OC)c1 (centres undefined) the results were HPGD block -5%, ALDH1A1 block -11% and IMPase inh -1.
`CCOC(=O)Cn1c(C)c(Br)c(=O)c2cccc(C)c21` gave HPGD block -19%, ALDH1A1 block -6% and IMPase inh -5.
CC(=O)c1cccc(NC(=S)NCCc2ccc(F)cc2)c1 was read as ALDH1A1 block -4%.
